GPR151 activ – human GPR151 activation | activation, % at 11.2 µM | PathHunter beta-arrestin GPR151 cells, luminescence | 650,000 tested, 1% active | Q8TDV0; in the data active = activation above about 4.9%;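 also: 0% = median of compound wells and 100% = cells with positive control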
Target sequence (Q8TDV0 whole entry, looked up): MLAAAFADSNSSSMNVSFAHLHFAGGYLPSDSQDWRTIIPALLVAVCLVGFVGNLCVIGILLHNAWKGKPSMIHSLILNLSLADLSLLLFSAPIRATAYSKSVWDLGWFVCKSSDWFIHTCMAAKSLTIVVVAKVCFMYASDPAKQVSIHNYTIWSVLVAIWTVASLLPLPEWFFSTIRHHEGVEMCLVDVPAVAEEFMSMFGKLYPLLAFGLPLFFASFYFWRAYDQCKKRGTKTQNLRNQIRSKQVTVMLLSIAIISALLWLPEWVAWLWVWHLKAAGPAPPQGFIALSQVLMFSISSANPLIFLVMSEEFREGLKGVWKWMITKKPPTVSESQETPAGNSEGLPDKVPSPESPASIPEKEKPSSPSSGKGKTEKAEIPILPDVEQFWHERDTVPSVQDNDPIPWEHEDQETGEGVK
TEAD-YAP block – TEAD-YAP interaction inhibition. HEK-TIYL cells, TEAD-Gal4/YAP UAS-luciferase luminescence. inhibition, % at 9.12 µM. 640,000 tested, 1.4% active. AID 1259422; in the data active = inhibition above about 32%;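 also: 0% = median of test compound wells and 100% = reference inhibitor wells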
MITF primary – blocks human microphthalmia-associated transcription factor | O75030 | AlphaScreen MITF homodimerization, bead proximity signal | inhibition, % at 2.6 µM | 650,000 tested, 0.91% active | AID 1259374; in the data active = inhibition above about 50%;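 also: 0% = vehicle wells with protein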
FBW7 act – activators of human E3 ligase FBW7; Q969H0; AlphaScreen FBW7–phospho-cyclin E peptide binding, activator screen; normalized activity (activation), % at 26.1 µM; 650,000 tested, 0.13% active; in the data active = normalized activity above about 1.9%;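 also: purified mutant Fbw7 with reduced substrate affinity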
Starred values were filed as active, the others as inactive. The list is not random: actives were taken first. Their share in the collection is about 3.5%.

SMILES	GPR151 activ	TEAD-YAP block	MITF primary	FBW7 act
COc1cccc(C(=O)NNC(=O)Cc2ccc(-c3ccccc3)cc2)c1	1	62*	-4	1
O=C(COc1ccccc1)NC(c1ccco1)c1cc(Cl)c2cccnc2c1O (stereo unspecified)	-1	85*	25	0
O=C1CC(N2CCN(c3ncccn3)CC2)C(=O)N1c1ccc(F)cc1 (stereo unspecified)	1	11	1	0
Cc1ccccc1OCC(=O)Nc1ncc(Cc2ccc(Br)cc2)s1	2	55*	-4	0
CC(=O)NC1=NC(=O)/C(=C/c2cccc(OCc3ccc(F)cc3)c2)S1	0	-5	8	0
C=CCNC(=S)NNS(=O)(=O)c1cc(Cl)ccc1Cl	0	-3	-9	0
CCOC(=O)c1ccc(-n2c(C)cc(/C=N/Nc3ccccn3)c2C)cc1	1	-24	8	0
COc1cc(/C=C2\N=C(c3ccccc3)NNC2=O)cc(OC)c1OC	0	49*	-2	0
Cc1ccc2nc(-c3ccc(NC(=O)CC4SC(N)=NC4=O)cc3)sc2c1 (stereo unspecified)	0	-27	1	1
COCCNC(=O)c1ccc(CS(=O)Cc2ccc(C)cc2)o1 (stereo unspecified)	1	6	3	0
Cc1cccc(C2CC(=O)Nc3cc4c(cc32)OCCO4)c1 (stereo unspecified)	0	40*	19	1
COc1cccc(NC(=O)COC(=O)c2c(Cl)cccc2Cl)c1	1	-20	4	0
COc1cc(NC(=O)c2ccc3nc(Nc4ccccn4)sc3c2)cc(OC)c1OC	-3	32*	-3	0
Cc1nc2ncccn2c1-c1csc(Nc2ccccc2)n1	0	-4	8	0
O=C(N/N=C/c1ccccc1F)c1cc(O)c(O)c(O)c1	-1	-13	55*	0
CCOc1ccc(N2C(=O)CC(N3CCN(c4ccccn4)CC3)C2=O)cc1 (stereo unspecified)	-1	-15	-7	0
COc1cccc(/C=N/Nc2ccc3ccccc3n2)c1OC	-3	98*	-12	0
CC(=O)N(C1=C(N(C)C)C(=O)c2ccccc2C1=O)c1ccc(F)c(F)c1	-6	99*	17	0
Cc1[nH]c2c(C(=O)NCC3Cc4c(F)ccc(-c5ncccn5)c4O3)cccc2c1C (stereo unspecified)	2	32*	9	0
CCOC(=O)c1sc(-n2nc(C)cc2C)nc1C	0	4	14	0
Cc1csc(Sc2ccc([N+](=O)[O-])cc2C(=O)OCC(=O)Nc2cc(C)on2)n1	0	-2	13	0
COc1ccc2[nH]c3nc4cc(C)c(C)cc4nc3c2c1	0	43*	-3	0
Cc1ccc2nc(-c3sc4nc(C)ccc4c3N)[nH]c2c1	0	72*	-3	0
COc1ccc(S(=O)(=O)Nc2cccc(-c3ccc(N4CCCCC4)nn3)c2)cc1C	-3	46*	-10	0
Cc1ccc(-c2cn3ccccc3n2)cc1C	-8	59*	6	0
SMILES	GPR151 activ	TEAD-YAP block	MITF primary	FBW7 act
Cc1ncn(-c2ccc(Nc3ncc4cccc(N5CCOCC5)c4n3)cc2)n1	0	48*	1	0
COc1ccccc1C1CN(CC(=O)NCC2COCCO2)Cc2ccccc2O1 (stereo unspecified)	-1	5	12	0
Cc1ccc2cc3cc(C(=O)N4CCN(C)CC4)oc3nc2c1	1	45*	-22	0
CN1C(=O)C(O)(CC(=O)c2ccc(F)cc2)c2ccccc21 (stereo unspecified)	4	1	-6	0
COC(=O)C(CC(C)C)NC(=O)c1cc([N+](=O)[O-])ccc1Cl (stereo unspecified)	0	0	5	0
O=C(NCCOc1ccccc1)c1ccc2nc(N3CCOCC3)sc2c1	5.8*	11	7	0
O=C(CSc1nc2ccc([N+](=O)[O-])cc2[nH]1)Nc1ccc(F)c(F)c1	0	69*	0	0
O=c1[nH]c2ccc(S(=O)(=O)NCCCO)cc2[nH]1	0	5	21	1.9*
CC1=C(C(=O)Nc2ccc(Br)cc2)C(c2ccc(O)cc2)NC(=O)N1 (stereo unspecified)	-2	-5	24	2.8*
CC1(C)NC(=O)N(CC2C(C)(C)C2(Cl)Cl)C1=O (stereo unspecified)	0	-11	6	0
O=C(NNc1ccccc1)C(=O)NNS(=O)(=O)c1ccccc1[N+](=O)[O-]	2	8	2	0
COc1ccc(/C=N/NC(=O)c2ccccc2O)cc1O	2	-20	-7	0
CCOc1cccc(OCCOCCNCCCOC)c1	-2	-15	23	0
CC(C)(C)NC(=O)Cn1c(=O)oc2cc(Cl)ccc21	0	-4	-2	0
Cc1cc2cc3c(cc2n2c(=O)n(CCN(C)C)nc12)OCO3	0	-4	0	0
CC[n+]1c(/C=C/c2ccc(N(C)C)cc2)sc2ccccc21	0	54*	19	0
O=C(CN(Cc1ccccc1F)C(=O)c1csnn1)NCc1ccc(F)cc1	0	2	6	0
O=C(Nc1nc(-c2ccccn2)cs1)c1ccc(S(=O)(=O)N2CCOCC2)cc1	-1	48*	49	0
CCCCN(C)C1CCN(C(=S)Nc2ccc(OC)cc2)CC1	0	3	-2	0
CCCCC(=O)Nc1sc2c(c1C(N)=O)CCN(C(=O)OCC)C2	-1	50*	7	0
C/C(=N\NC(N)=S)c1ccc(Cl)cc1Cl	1	34*	6	0
Cc1c(C(=O)NC(C)C)sc2ncnc(N3CCN(c4ccccc4)CC3)c12	1	2	18	2.1*
CC(=O)Nc1ccc2nc(SCC(=O)NCc3ccccc3)sc2c1	-2	38*	19	0
COc1cccc(/C=N\Nc2ncc(F)c(N3CCOCC3)n2)c1O	1	41*	86*	-1
CC(CNC(C)c1ccccc1)C(=O)O (stereo unspecified)	1	-4	16	0
NC(=O)CSc1nnc(-c2ccccc2Cl)n1-c1ccccc1	1	7	-2	0
COc1ccccc1C1C(C#N)=C(N)OC2=C1C(=O)CC(c1ccccc1)C2 (stereo unspecified)	1	-11	9	0
CC(=O)c1ccc(N=Nc2ccc(O)c(C=O)c2)cc1	-4	90*	-16	0
COc1cccc(OCC(=O)Nc2nccs2)c1	-5	37*	0	0
CC(C)c1nnc2n1CCN(C(=O)CC1CCCCC1)CC2	0	-9	-12	0

Bioassay records (PubChem BioAssay)
